Source: PubChem BioAssay
Several values for one entry are separate records, joined by “and”; a condition that tells them apart may be missing. Equal values may be shown once. Activity calls are given as the source filed them.

Key:
[1] = test system: PRMT1 (protein arginine N-methyltransferase 1); test: small molecules binding arginine methyltransferase PRMT1 – biochemical, small-molecule microarray, 635 nm fluorescence, primary screen (AID 1088); settings: higher = more signal;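 note: binding of Prmt1 protein to compounds spotted on small-molecule microarray slides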
[2] = growth effects on S. cerevisiae YJM789 – YJM789 clinical isolate, OD600, 24 h, basal, primary screen (AID 1089); settings: higher = more signal, called active from +8 up or from −8 down;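 note: growth of clinical yeast isolate S. cerevisiae YJM 789 seeded 1000 cells per well; test concentration not given here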
[3] = S. pombe growth modifiers, basal conditions – strain 972, OD600, 24 h, no modulator, primary screen (AID 1090);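 note: basal condition with compound alone and no growth modifier present; test concentration not given here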; settings: S. pombe 972 growth, higher = more signal, called active from +8 up or from −8 down
[4] = budding yeast growth modifiers under rapamycin – strain BY4716, OD600, 96 h, primary screen (AID 1091); note: test concentration not given here; settings: S. cerevisiae BY4716 + rapamycin, higher = more signal, called active from +8 up or from −8 down
[5] = molecular target: Torsin-1A-interacting protein 2 (Homo sapiens) (UniProt Q8NFQ8); test: small molecules binding lysate-expressed LULL1 – cell lysate, human LULL1 lysate, 635/667 nm fluorescence, primary screen (AID 1092); settings: small-molecule microarray, hLULL1 lysate binding, 635 nm fluorescence; higher = more signal;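 note: probe is lysate of COS7 cells overexpressing human LULL1; score merges per-feature 667 nm fluorescence with signal-to-noise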
Torsin-1A-interacting protein 2 (Homo sapiens), sequence (Q8NFQ8 whole entry, looked up): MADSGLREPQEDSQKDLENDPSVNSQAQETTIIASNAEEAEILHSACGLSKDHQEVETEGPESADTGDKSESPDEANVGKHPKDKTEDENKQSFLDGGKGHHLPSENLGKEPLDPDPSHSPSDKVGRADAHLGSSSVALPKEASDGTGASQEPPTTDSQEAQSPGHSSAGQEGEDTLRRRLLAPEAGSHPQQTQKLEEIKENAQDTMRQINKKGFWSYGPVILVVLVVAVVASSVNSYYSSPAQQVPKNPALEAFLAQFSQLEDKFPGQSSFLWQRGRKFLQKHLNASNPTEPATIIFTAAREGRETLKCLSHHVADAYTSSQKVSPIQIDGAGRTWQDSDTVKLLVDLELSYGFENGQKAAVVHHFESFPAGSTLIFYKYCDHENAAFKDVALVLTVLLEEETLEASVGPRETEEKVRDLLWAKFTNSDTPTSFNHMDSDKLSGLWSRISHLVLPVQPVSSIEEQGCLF

[6] = optical density change of DRC41 E. coli – strain DRC41, OD650, 24 h, E. coli filamentation project, primary screen (AID 1093);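 note: MC1000 strain lacking acrAB efflux and sulA so SOS filamentation is blocked; test concentration not given here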; settings: E. coli DRC41 growth, higher = more signal, called active from +8 up or from −8 down
[7] = probe aLefty2 binding to arrayed compounds – biochemical, biotinylated probe, 635/667 nm fluorescence, primary screen (AID 1094); settings: small-molecule microarray, higher = more signal;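 note: score merges spot fluorescence near 667 nm with spot signal-to-noise ratio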
[8] = test system: Noggin (protein binding on small-molecule microarray); test: small molecules binding Noggin protein – biochemical, 635/667 nm fluorescence, primary screen (AID 1095); settings: 635 nm fluorescence, higher = more signal;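 note: score merges 667 nm feature fluorescence with signal to noise over triplicate slides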
[9] = molecular target: Neurogenic locus notch homolog protein 3 (Homo sapiens) (UniProt Q9UM47); test: small molecules binding NOTCH3 protein – biochemical, 635/667 nm fluorescence, primary screen (AID 1096); settings: small-molecule microarray, 635 nm fluorescence, higher = more signal
Neurogenic locus notch homolog protein 3 (Homo sapiens), sequence (Q9UM47 whole entry, looked up): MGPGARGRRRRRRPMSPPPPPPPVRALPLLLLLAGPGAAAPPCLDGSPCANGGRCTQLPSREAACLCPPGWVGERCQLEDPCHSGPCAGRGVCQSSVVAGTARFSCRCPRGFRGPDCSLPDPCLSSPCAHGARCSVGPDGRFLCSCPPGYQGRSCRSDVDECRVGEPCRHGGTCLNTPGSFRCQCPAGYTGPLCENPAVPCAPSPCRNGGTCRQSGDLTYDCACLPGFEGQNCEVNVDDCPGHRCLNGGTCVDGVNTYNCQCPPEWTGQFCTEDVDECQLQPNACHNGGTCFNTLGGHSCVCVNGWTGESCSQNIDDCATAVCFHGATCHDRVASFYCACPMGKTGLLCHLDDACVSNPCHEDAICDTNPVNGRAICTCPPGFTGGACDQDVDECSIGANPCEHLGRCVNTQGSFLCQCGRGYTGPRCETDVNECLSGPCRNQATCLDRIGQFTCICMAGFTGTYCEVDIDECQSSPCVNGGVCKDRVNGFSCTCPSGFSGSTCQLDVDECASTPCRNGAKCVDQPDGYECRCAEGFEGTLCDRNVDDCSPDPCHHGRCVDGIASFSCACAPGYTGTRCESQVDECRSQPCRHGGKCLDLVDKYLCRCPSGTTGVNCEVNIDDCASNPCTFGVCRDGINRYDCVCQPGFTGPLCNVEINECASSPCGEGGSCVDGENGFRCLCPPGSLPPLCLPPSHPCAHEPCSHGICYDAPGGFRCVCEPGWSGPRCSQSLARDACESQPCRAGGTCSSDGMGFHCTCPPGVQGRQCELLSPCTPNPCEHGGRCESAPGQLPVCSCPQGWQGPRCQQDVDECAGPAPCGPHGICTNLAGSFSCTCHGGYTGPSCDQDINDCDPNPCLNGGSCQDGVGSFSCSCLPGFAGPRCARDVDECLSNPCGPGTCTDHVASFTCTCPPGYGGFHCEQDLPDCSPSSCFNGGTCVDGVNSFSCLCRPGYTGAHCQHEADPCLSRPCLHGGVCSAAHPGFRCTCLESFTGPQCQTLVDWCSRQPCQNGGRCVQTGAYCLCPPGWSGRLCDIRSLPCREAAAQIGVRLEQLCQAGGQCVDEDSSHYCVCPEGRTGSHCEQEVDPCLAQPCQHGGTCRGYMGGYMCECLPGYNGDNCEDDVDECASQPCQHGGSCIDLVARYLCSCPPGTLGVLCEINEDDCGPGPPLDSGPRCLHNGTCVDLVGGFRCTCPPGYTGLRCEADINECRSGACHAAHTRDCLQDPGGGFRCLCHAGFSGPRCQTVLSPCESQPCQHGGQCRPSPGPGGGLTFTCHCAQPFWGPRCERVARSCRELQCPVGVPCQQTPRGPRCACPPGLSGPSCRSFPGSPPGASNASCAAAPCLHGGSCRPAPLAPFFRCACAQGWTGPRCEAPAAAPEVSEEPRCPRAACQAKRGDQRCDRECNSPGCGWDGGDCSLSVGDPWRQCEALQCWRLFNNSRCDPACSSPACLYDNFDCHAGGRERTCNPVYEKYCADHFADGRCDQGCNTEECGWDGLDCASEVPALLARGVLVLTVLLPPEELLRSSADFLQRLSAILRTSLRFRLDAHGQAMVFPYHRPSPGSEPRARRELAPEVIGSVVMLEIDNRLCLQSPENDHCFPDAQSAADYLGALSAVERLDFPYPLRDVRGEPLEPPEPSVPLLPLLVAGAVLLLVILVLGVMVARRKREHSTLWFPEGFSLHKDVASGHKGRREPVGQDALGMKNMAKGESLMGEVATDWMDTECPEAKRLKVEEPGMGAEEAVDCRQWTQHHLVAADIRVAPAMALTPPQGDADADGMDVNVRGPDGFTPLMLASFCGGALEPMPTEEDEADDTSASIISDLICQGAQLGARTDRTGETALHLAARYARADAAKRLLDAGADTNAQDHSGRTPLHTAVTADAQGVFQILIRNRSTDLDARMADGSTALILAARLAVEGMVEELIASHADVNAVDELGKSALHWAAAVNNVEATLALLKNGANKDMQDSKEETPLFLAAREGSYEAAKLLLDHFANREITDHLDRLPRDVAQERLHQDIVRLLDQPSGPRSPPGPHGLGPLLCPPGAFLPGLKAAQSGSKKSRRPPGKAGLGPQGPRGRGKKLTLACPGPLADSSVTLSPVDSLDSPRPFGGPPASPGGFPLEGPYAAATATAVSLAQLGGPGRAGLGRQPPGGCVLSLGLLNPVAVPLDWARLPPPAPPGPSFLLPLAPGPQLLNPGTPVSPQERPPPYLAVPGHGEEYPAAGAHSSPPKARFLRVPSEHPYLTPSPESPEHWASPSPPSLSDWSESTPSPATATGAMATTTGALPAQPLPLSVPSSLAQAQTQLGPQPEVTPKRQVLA

[10] = probe aEGFR binding to arrayed compounds – biochemical, biotinylated probe, 635/667 nm fluorescence, primary screen (AID 1097); settings: small-molecule microarray, higher = more signal;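 note: probe is a biotinylated anti-EGFR antibody binding compounds printed on slides; score combines fluorescence near 667 nm and signal to noise of each spot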
[11] = test system: Plasmodium falciparum Sir2 (PF13_0152, Sir2A); test: Plasmodium falciparum Sir2A binding compounds – biochemical, small-molecule microarray, 635 nm fluorescence, primary screen (AID 1098); settings: fluorescence 635 nm, higher = more signal;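 note: score merges spot fluorescence intensity with its signal-to-noise ratio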
[12] = probe aDKK1 binding to arrayed compounds – biochemical, biotinylated probe, 635/667 nm fluorescence, primary screen (AID 1099); settings: small-molecule microarray, higher = more signal;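 note: score merges 667nm spot fluorescence with signal to noise across triplicate slides; reference of the scale not given here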
[13] = probe aCHRDL2 binding to arrayed compounds – biochemical, biotinylated probe, 635/667 nm fluorescence, primary screen (AID 1100); settings: small-molecule microarray, higher = more signal
[14] = change in splice reporter luminescence, either direction, cell-based, HEK293, spliceosome inhibition project, primary screen (AID 1101); settings: HEK293 splicing luciferase reporter, 24 h, higher = more signal, called active from +8 up or from −8 down;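 note: HEK293 cells carrying a splicing-competent luciferase reporter gene; test concentration not given here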
[15] = molecular target: Fibroblast growth factor 10 (Homo sapiens) (UniProt O15520); test: compounds binding fibroblast growth factor 10 – biochemical, small-molecule microarray, 635 nm fluorescence, primary screen (AID 1102); settings: FGF10 binding, fluorescence 635 nm, higher = more signal
Fibroblast growth factor 10 (Homo sapiens), sequence (O15520 whole entry, looked up): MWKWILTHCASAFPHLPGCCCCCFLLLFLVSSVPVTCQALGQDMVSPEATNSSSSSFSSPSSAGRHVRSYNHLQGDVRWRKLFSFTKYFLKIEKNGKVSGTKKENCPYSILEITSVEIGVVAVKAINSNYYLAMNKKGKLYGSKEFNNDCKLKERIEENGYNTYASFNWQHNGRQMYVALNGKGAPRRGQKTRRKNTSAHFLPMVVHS

[16] = test system: glycogen synthase kinase-3 (GSK3A per assay name; protocol says GSK3B); test: compounds binding glycogen synthase kinase-3 – biochemical, small-molecule microarray, 635 nm fluorescence, GSK3A, primary screen (AID 1103); settings: fluorescence 635 nm, higher = more signal; note: the record names both GSK3A and GSK3B
[17] = molecular target: Epidermal growth factor receptor (Homo sapiens) (UniProt P00533); test: compounds binding epidermal growth factor receptor – biochemical, small-molecule microarray, 635 nm fluorescence, primary screen (AID 1104); settings: EGFR binding, higher = more signal;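 note: score merges 667 nm emission intensity with spot signal to noise over triplicate slides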
Epidermal growth factor receptor (Homo sapiens), sequence (P00533 whole entry, looked up): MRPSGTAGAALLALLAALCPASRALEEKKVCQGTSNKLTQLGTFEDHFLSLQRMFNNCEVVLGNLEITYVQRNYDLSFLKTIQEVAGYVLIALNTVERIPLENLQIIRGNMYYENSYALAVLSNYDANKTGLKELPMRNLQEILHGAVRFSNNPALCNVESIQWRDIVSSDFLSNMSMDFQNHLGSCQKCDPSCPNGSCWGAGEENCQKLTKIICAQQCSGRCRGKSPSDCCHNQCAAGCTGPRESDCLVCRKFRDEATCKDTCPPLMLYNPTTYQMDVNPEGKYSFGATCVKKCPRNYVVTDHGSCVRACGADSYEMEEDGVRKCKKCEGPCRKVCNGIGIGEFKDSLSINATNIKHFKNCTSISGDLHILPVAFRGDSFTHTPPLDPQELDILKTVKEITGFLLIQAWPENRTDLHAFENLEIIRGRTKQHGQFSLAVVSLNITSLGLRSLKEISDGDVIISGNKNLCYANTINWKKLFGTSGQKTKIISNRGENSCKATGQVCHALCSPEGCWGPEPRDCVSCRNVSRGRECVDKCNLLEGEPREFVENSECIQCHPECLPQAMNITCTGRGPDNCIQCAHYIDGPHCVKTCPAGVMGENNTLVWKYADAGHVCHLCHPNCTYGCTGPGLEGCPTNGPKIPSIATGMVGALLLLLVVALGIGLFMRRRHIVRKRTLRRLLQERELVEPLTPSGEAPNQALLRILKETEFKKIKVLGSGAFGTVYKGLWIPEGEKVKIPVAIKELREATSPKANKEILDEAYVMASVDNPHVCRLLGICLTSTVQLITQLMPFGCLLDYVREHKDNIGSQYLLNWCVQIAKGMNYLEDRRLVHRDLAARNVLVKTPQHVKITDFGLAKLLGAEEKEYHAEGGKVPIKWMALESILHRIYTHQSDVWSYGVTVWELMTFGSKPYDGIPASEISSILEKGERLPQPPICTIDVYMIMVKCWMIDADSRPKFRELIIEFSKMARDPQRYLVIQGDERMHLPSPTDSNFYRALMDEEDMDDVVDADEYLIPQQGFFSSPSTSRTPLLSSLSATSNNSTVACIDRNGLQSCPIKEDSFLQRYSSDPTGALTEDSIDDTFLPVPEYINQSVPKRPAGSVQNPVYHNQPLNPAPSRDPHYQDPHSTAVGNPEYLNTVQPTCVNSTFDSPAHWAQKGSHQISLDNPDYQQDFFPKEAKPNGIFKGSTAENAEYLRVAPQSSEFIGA

[18] = molecular target: Follistatin-related protein 3 (Homo sapiens) (UniProt O95633); test: compounds binding follistatin-related protein 3 – biochemical, small-molecule microarray, 635 nm fluorescence, primary screen (AID 1105); settings: FSTL3 binding, higher = more signal;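 note: score merges emission near 667 nm and signal to noise per printed spot across three slides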
Follistatin-related protein 3 (Homo sapiens), sequence (O95633 whole entry, looked up): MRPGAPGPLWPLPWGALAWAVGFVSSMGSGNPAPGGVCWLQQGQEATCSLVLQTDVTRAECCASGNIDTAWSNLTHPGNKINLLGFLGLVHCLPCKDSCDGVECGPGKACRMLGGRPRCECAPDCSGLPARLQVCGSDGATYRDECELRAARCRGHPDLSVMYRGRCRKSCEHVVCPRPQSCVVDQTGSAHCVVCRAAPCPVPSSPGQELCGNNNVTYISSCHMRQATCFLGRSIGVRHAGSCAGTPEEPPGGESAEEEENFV

[19] = molecular target: Dickkopf-related protein 1 (Homo sapiens) (UniProt O94907); test: small molecules binding DKK1 protein – biochemical, small-molecule microarray, 635 nm fluorescence scan, primary screen (AID 1106); settings: higher = more signal;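 note: score merges emission near 667 nm with signal to noise over three replicate slides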
Dickkopf-related protein 1 (Homo sapiens), sequence (O94907 whole entry, looked up): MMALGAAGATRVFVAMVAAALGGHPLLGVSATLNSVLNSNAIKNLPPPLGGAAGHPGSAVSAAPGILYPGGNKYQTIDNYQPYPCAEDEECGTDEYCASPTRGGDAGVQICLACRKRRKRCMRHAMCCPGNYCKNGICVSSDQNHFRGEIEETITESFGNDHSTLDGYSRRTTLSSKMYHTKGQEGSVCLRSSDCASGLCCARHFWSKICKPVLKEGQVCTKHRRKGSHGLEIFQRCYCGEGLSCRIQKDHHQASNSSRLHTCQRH

[20] = test system: Inhibin beta A chain (activin A); test: small molecules binding activin A – biochemical, small-molecule microarray, 635 nm fluorescence scan, primary screen (AID 1107); settings: INHBA, higher = more signal;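 note: mouse activin A protein probed at 4.33 µg/mL on printed slides; score merges bound-protein fluorescence near 667 nm with spot signal-to-noise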

| SMILES | composite z-score [1] | z-score [2] | z-score [3] | z-score [4] | composite z-score [5] | z-score [6] | composite z-score [7] | composite z-score [8] | composite z-score [9] | composite z-score [10] | composite z-score [11] | composite z-score [12] | composite z-score [13] | z-score [14] | composite z-score [15] | composite z-score [16] | composite z-score [17] | composite z-score [18] | composite z-score [19] | composite z-score [20] |
| --- | --- | --- | --- | --- | --- | --- | --- | --- | --- | --- | --- | --- | --- | --- | --- | --- | --- | --- | --- | --- |
| COC(=O)C1=C(C)N(Cc2ccccc2)C2=C(C(C)=O)[C@H](c3ccccc3)[C@@](O)(C(=O)OC)C(=O)N2[C@@H]1c1ccccc1 | 1.09 and -0.374 | 0.0482 (inactive) and -3.34 (inactive) | -4.6 (inactive) and -4.09 (inactive) | -0.873 (inactive) and -2.14 (inactive) | 0.72 and -0.756 | -0.0134 (inactive) and -0.274 (inactive) | -0.0873 and -0.254 | 0.409 and 0.203 | 1.13 and -0.352 | 0.0729 and -0.118 | 0.765 and -0.399 | 0.156 and -0.547 | -0.535 and -0.652 | -0.694 (inactive) and -2.98 (inactive) | 0.686 and 0.158 | 0.845 and -0.533 | 0.365 and 0.197 | 0.796 and 0.145 | 0.591 and -0.0346 | 0.174 and 1.21 |
| COC(=O)[C@@]1(Cc2ccc(OC)cc2)[C@H]2c3cc(C(=O)N(C)C)n(Cc4ccc(O)c(OC)c4)c3C[C@H]2CN1C(=O)c1ccccc1 | -0.406 and 0.571 | 0.403 (inactive) and -0.731 (inactive) | 1.08 (inactive) and 1.73 (inactive) | 0.374 (inactive) and 2.03 (inactive) | 3.65 and 3.34 | 0.151 (inactive) and 0.266 (inactive) | 0.437 and 0.261 | 0.219 and 0.19 | 0.807 and 1.07 | 0.0395 and 0.0354 | 1.17 and 1.27 | 0.714 and 0.773 | 1.08 and 0.94 | -2.55 (inactive) and -2.51 (inactive) | 0.113 and 1.15 | 0.568 and -0.198 | -0.14 and -0.143 | 0.418 and 0.592 | -0.529 and -0.128 | 0.876 and 0.416 |
| O=C(NN=C1C[C@@H](O)[C@@H](O)[C@@H]2[C@@H]3C(=O)N(Cc4ccc5c(c4)OCO5)C(=O)[C@@H]3CC[C@H]12)OCc1ccccc1 | 1.15 | 0.48 (inactive) | -0.157 (inactive) | 0.191 (inactive) | -0.815 | 1.01 (inactive) | -0.0047 | 0.707 | -0.0259 | -0.0828 | -0.345 | 0.118 | 0.298 | 0.0692 (inactive) | -0.464 | -1.2 | -0.0036 | -0.904 | -1.57 | -2.22 |
| C=CCN(CCCCC)C(=O)C(c1cccs1)N(CCOCCO)C(=O)/C=C\C(=O)O (stereo not given) | -0.718 and -0.737 | -1.32 (inactive) and -1.53 (inactive) | -0.464 (inactive) and -0.606 (inactive) | -0.289 (inactive) and -0.433 (inactive) | -0.93 and -0.573 | 0.986 (inactive) and 1.18 (inactive) | -0.0977 and -0.0831 | -1.24 and -1.19 | -1.09 and -1.06 | -0.231 and -0.324 | 0.0427 and 0.42 | -0.588 and -0.228 | 0.658 and 0.6 | -0.841 (inactive) and -1.36 (inactive) | -1.6 and -0.98 | -0.918 and -0.491 | -1.05 and -0.766 | -0.411 and -0.744 | -1.04 and -1.54 | -1.79 and -0.36 |
| C=CCN(Cc1ccccc1)C(=O)C(c1cccs1)N(C(=O)/C=C\C(=O)O)c1c(Cl)cccc1CO (stereo not given) | -0.716 and -1.9 | 0.506 (inactive) and -0.555 (inactive) | 0.172 (inactive) and 0.261 (inactive) | 0.23 (inactive) and -0.457 (inactive) | -1.36 and -0.736 | 2.07 (inactive) and -0.369 (inactive) | -0.128 and -0.121 | -2.28 and -3.61 | -1 and -1.49 | -0.252 and -0.359 | -1.01 and -1.02 | -0.833 and 0.0042 | 0.898 and 0.996 | 0.395 (inactive) and -0.0385 (inactive) | -1.96 and -1.73 | -1.09 and -1.76 | -1.63 and -1.36 | -1.27 and -2.07 | -2.01 and -2.62 | -3.32 and -2.86 |
| COc1ccc(-c2ccc3c(n2)CCCN3CC(O)CN2CCCc3nc(-c4ccc(Br)cc4)ccc32)cc1 (stereo not given) | 1.47 and -0.0348 | 0.0467 (inactive) and -0.621 (inactive) | -0.665 (inactive) and 0.124 (inactive) | -2.52 (inactive) and -1.64 (inactive) | 1.24 and 0.778 | 0.0393 (inactive) and 0.816 (inactive) | 0.351 and 0.141 | 0.348 and 0.245 | 0.877 and 0.491 | 0.181 and 0.106 | 1.01 and 0.727 | 0.507 and 0.293 | 0.0498 and 0.803 | 0.0317 (inactive) and -0.356 (inactive) | 0.829 and 0.6 | 0.682 and 0.382 | 0.476 and 0.459 | 0.868 and 0.601 | 0.372 and 0.291 | 1.33 and -1.05 |
| C[C@@H]1CC[C@H]2C(=O)NC[C@@H](O)CN2[C@H]1c1ccc(Br)cc1 | -0.0838 and -0.473 | -0.77 (inactive) and 0.443 (inactive) | -0.0565 (inactive) and -0.0682 (inactive) | -0.451 (inactive) and 0.389 (inactive) | 0.759 and -0.129 | 0.0565 (inactive) and 0.377 (inactive) | -0.136 and -0.253 | 0.561 and -0.0536 | -0.0857 and -0.344 | -0.171 and -0.0356 | 0.102 and 0.107 | -0.214 and -0.138 | -0.0441 and -0.0598 | 0.338 (inactive) and 0.0732 (inactive) | -0.0319 and -0.141 | -0.645 and -0.288 | -0.251 and -0.159 | -0.348 and -0.394 | -0.219 and -0.179 | 0.747 and 0.211 |
| C=CCN(CCCC)C(=O)C1N(CCOCCO)C(=O)C2C(C(=O)O)C3C=CC21O3 (stereo not given) | -0.779 and -1.02 | 0.784 (inactive) and 1.05 (inactive) | 0.269 (inactive) and 0.777 (inactive) | 1.11 (inactive) and 1.07 (inactive) | 2.94 and -0.643 | 0.489 (inactive) and 0.0433 (inactive) | -0.0065 and -0.291 | -2.5 and -2.13 | -0.298 and -1.36 | -0.326 and -0.314 | 1.46 and 0.591 | -0.0203 and -0.336 | 1.02 and 0.53 | 0.391 (inactive) and 0.915 (inactive) | -1.38 and -1.65 | -1.47 and -1.21 | -1.89 and -1.27 | -1.5 and -2.25 | -3.09 and -1.87 | -3.45 and -2.19 |
